The nature of experiment [1]: inhibitors of PAF-induced NFkB signaling in CF airway cells, dose response, cell-based, uHTS hits, panel, cytotoxicity readout (AID 624344). Conditions: CF bronchial epithelial cells, PAF-induced NFkB reporter inhibition, with PAF, run 1; at 79 µM (top of the series) unless noted.
Assay in experiment [2]: as above
Particulars: CF bronchial epithelial cells, PAF-induced NFkB reporter inhibition, with PAF, run 2; at 79 µM (top of the series) unless noted.

Broadly, the inhibition is the drop in the measured response relative to a control, in per cent. For `CCOc1ccc(-n2cc(-c3ccccc3)c3c(N4CCOCC4)ncnc32)cc1`, the inhibition in experiment [1] was found to be 112%; in experiment [2] it was 102%.
For `CC1(C)CC(=O)C(C2C3=C(CC(C)(C)CC3=O)Oc3c(Br)cc(Br)cc32)=C(O)C1` (stereo not drawn), in that order: 104% and 111%.
For `CCOC(=O)[C@@H]1[C@H]2COc3ccc(Br)cc3[C@H]2N2C(=O)N(c3ccc(C)cc3)C(=O)[C@]12C`, the inhibition was 14.6% in experiment [1] and 35.9% in experiment [2].
For `COC(=O)N1C(=O)[C@@](c2ccc(OC)cc2)(C(C)C)N1C(=O)OC`, in that order: 101% and 102%.
As to `COc1ccc(-c2cnc3c(NC=O)cc(-c4ccc(C(=O)N5CCOCC5)cc4)cn23)cc1OC`, the inhibition in experiment [1] was found to be 106%; in experiment [2] it was 99%.
For `C=Cc1ccc(CC2(C)C(=O)Nc3ccc(-c4cccnc4)cc32)cc1` (stereo not drawn), in that order: 113% and 102%.
The matching figures for `COc1ccc(S(=O)(=O)N(C(C)=O)c2ccc(OC(C)=O)c3ccccc23)cc1[N+](=O)[O-]`: 59.1% and 99.4% [at 39.5 µM].
For `Cc1ccc2[nH]cc(C(=O)CCl)c2c1`, in that order: 60.6% and 72%.
Take `CNc1ccc2ncc(-c3cccc(C(=O)N(C)C)c3)n2n1`: the figures for the inhibition in experiment [1] and in experiment [2] were 111% and 106%, respectively.
As to `CC(=O)c1ccc(-n2c(C)c(C(C)=O)c3cc(O)ccc32)cc1`, the values for the inhibition in experiment [1] and in experiment [2] were 56.2% and 74.6%, respectively.
The matching figures for `C=CCN1c2ccccc2Sc2cnccc21`: 105% and 116%.
For the molecule `COc1cccc(-c2cnc3c(NC=O)cc(-c4ccc(OC)cc4OC)cn23)c1`, the inhibition in experiment [1] amounted to 98.2%; in experiment [2], 86.1%.
The matching figures for `CC(C)(C)OC(=O)NCCCCCNC(=O)c1nc[nH]c1C(=O)NCC(=O)OCc1ccccc1`: 111% and 101%.
For `COc1ccc(NC(=O)c2cc3c(-c4ccc(OC)c(OC)c4)nn(C)c3s2)cc1OC`, in that order: 107% and 101%.

The record behind these values is PubChem BioAssay.
